Each compound was assayed on MAP3K1. Details: Compound Concentration (nM):1000.
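Further: KINOMEscan scanMAX binding as percent activity remaining versus control; lower means stronger binding.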

| Compound | Percent Control |
| --- | --- |
| Cl.O=S1CCN(Cc2ccc(-c3ccc4ncnc(Nc5ccc(OCc6ccccc6)c(F)c5)c4c3)o2)CC1 [GW576924A] | 81% |
| COc1ccc2[nH]c3c4[nH]c5ccc(OC)cc5c4c4c(c3c2c1)C(=O)NC4=O [GW296115X] | 71% |
| COc1cc2ncnc(Nc3ccc4c(cnn4Cc4ccccc4)c3)c2cc1OC.Cl [GW282449A] | 84% |
| COc1cc(C=NNc2ncnc3c2cnn3-c2ccccc2)ccc1O [GW513184X] | 100% |
| COc1ccccc1-c1cc(/C=C2\C(=O)Nc3ncc(Br)cc32)cc(Br)c1O [GW442130X] | 99% |
| CN1CCN(C(=O)c2ccc(NC(=O)Nc3ccc(N(C)c4ccnc(Nc5ccc(CS(C)(=O)=O)cc5)n4)cc3)cc2)CC1.Cl [GW830263A] | 83% |
| O=C1Nc2ccc(C(=O)c3ccco3)cc2C1=Cc1cc(Cl)c(O)c(Cl)c1 [GW406108X] | 63% |
| COc1cc(/C=N/Nc2ncnc3[nH]ncc23)ccc1O [GW578748X] | 49% |
| Cc1cc(O)cc(C)c1/C=C/c1cncc(C(N)=O)c1 [GW435821X] | 65% |
| CCS(=O)(=O)c1ccc(OC)c(Nc2ncc(-c3cccc(F)c3)o2)c1 [GW621970X] | 80% |
| Cl.O=C(Nc1ccc(Oc2ccc3[nH]c(NC(=O)c4ccco4)nc3c2)cc1)Nc1cc(C(F)(F)F)ccc1F [GW683134A] | 53% |
| Nc1ncnc2occ(-c3ccc(NC(=O)Nc4cc(C(F)(F)F)ccc4F)cc3)c12 [GW770249X] | 51% |
| O=C(Nc1n[nH]c2nc(-c3ccc(O)cc3)c(Br)cc12)C1CC1 [SB-725317] | 60% |
| CC1=C(C(=O)Nc2ccc3[nH]ncc3c2)C(c2ccc(Cl)c(Cl)c2)CC(=O)N1 (stereo not drawn) [GSK299115A] | 76% |
| NS(=O)(=O)c1ccc(N/N=C2\C(=O)Nc3ccc(Cl)cc32)cc1 [GW280670X] | 63% |
| CC1=C(C(=O)Nc2ccc3[nH]ncc3c2)C(c2ccc3ccccc3c2)CC(=O)N1 (stereo not drawn) [GSK270822A] | 68% |
| COc1cccc(-c2c[nH]c3c(N/N=C/c4ccncc4)ncnc23)c1 [GW814408X] | 92% |
| NS(=O)(=O)c1ccc(N/N=C2\C(=O)Nc3ccc(C(=O)NCCc4c[nH]cn4)cc32)cc1 [GW300660X] | 47% |
| CN(C)CCNC(=O)Nc1ccc(N(C)c2ccnc(Nc3ccc(CS(C)(=O)=O)cc3)n2)cc1.Cl [GW830900A] | 82% |
| COc1ccc2cc(-c3c(-c4ccncc4)nc(-c4ccc(S(C)(=O)=O)cc4C)n3C)ccc2c1 [SB-633825] | 60% |

| Compound | Percent Control |
| --- | --- |
| NS(=O)(=O)c1ccc(N/N=C2\C(=O)Nc3ccc(-c4cnco4)cc32)cc1 [GW276655] | 100% |
| COc1ccc2c(-c3ccnc(Nc4cccc(OC(F)(F)F)c4)n3)cnn2n1 [GW810372X] | 70% |
| Cl.O=C(O[C@H]1CN[C@H](C#Cc2cc3ncnc(Nc4ccc5c(cnn5Cc5ccccc5)c4)c3s2)C1)N1CCOCC1 [GSK200398A] | 56% |
| CCS(=O)(=O)c1ccc(OC)c(Nc2ncc(-c3cccc(OC)c3)o2)c1 [GW580509X] | 68% |
| CCc1ccc(Oc2nccc(-c3c(-c4ccc(F)cc4)ncn3C3CCNCC3)n2)cc1 [SB-242719] | 67% |
| NS(=O)(=O)c1ccc(N/N=C2\C(=O)Nc3ccc(C(=O)NCc4ccncc4)cc32)cc1 [GW300657X] | 67% |
| COc1ccc(COc2ccc(Cc3cnc(N)nc3N)cc2OC)cc1 [GW632580X] | 65% |
| NS(=O)(=O)c1ccc(Nc2ncc(-c3ccccc3)o2)cc1 [GW572399X] | 59% |
| COC(=O)Nc1nc2ccc(Oc3ccc(NC(=O)Nc4cc(C(F)(F)F)ccc4F)cc3)cc2s1.Cl [GW693917A] | 53% |
| COc1cc(C)c(N(C)C(=O)CN(C)C)cc1Nc1nc(Nc2cccc(F)c2C(N)=O)c2cc[nH]c2n1 [GSK2219385] | 83% |
| COc1cc(N2CCN(C(C)C)CC2)ccc1Nc1nc(Nc2ccc(F)cc2C(=O)NC[C@@H](O)CO)c2cc[nH]c2n1 [GSK1392956A] | 86% |
| CC(C)COC(=O)c1ccc2c(c1)/C(=C/Nc1ccc(S(N)(=O)=O)cc1)C(=O)N2 [GW416981X] | 67% |
| Cl.c1ccc(Cc2nc3ccc(Nc4ncnc5ccccc45)cc3[nH]2)cc1 [GR269666A] | 100% |
| CCn1c(-c2nonc2N)nc2c(C#CC(C)(C)O)nc(OCCNC)cc21.Cl [GSK949675] | 100% |
| COc1cc2ncn(-c3cc(O[C@H](C)c4ccccc4Cl)c(C(N)=O)s3)c2cc1OC [GSK237701A] | 2.6% |
| COc1cccc(-n2ncc3c(N/N=C/c4ccncc4)ncnc32)c1 [GW784752X] | 70% |
| C[C@@H](Oc1cc(-n2cnc3ccc(OC4CCN(C)CC4)cc32)sc1C(N)=O)c1ccccc1Cl [GSK579289A] | 41% |
| Cl.O=C(Nc1ccc(Oc2ccc3[nH]c(NC(=O)c4ccccc4)nc3c2)cc1)Nc1cc(C(F)(F)F)ccc1F [GW709042A] | 57% |
| C/C(Nc1ccc(S(N)(=O)=O)cc1)=C1/C(=O)Nc2ccccc21 [GW335962X] | 62% |

— PMC7826789 (International Journal of Molecular Sciences, 2021)
